Many of the other results were omitted from the sample, so hits are more common in it than they were.
nsP2pro primary: Primary qHTS for inhibitors of NSP2Pro chikungunya virus (CHIKV); Polyprotein P1234 (Chikungunya virus (strain S27-African prototype)), Q8JUX6; Potency, µM (series often up to 24.9 µM), hits mostly inhibitors; AID 1964107, 2024; FRET peptide cleavage, nsP2pro, fluorescence 1 h; 31,000 tested, 1.1% active; note: nearly all actives have a fitted effect of over 60% in size
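Recombinant nsP2pro (150 nM) was preincubated with compound 15 min at room temperature in 10 mM Tris-HCl pH 8.0, 0.01% Tween 20. Peptide 2 FRET substrate (2.5 uM) was then added and fluorescence read after 1 h. Seven-point series, up to 25 uM.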
CHIKV nsP2 cell: Secondary cell base assay for inhibitors of NSP2Pro Chikungunya virus (CHIKV) | shares compounds with nsP2pro primary | AID 1964100, 2024 | cell-based CHIKV nsP2 protease reporter assay | Potency, µM (titrated, usually from 51.1 µM), hits mostly inhibitors | 450 tested, 10% active; note: nearly all actives have a fitted effect of over 70% in size
NSP2 full ctr: Selectivity profile for inhibitors of NSP2Pro chikungunya virus (CHIKV): Full length NSP2 enzyme counterscreen (CHIKV-NSP2). shares compounds with nsP2pro primary. Full-length CHIKV NSP2 protease enzymatic counterscreen. Potency, µM (doses to about 50.7 µM), hits mostly inhibitors. 410 tested, 39% active. AID 1964101, 2024; note: nearly all actives have a fitted effect of over 65% in size
Furin counterscr: Selectivity profile for inhibitors of NSP2Pro chikungunya virus (CHIKV): Human furin counterscreen | shares compounds with nsP2pro primary | Recombinant human furin enzymatic counterscreen, fluorogenic substrate | Potency, µM (titrated, usually from 50.6 µM), usual class: inhibitors | 410 tested, 6% active | AID 1964102, 2024
NS23 peptide cs: Selectivity profile for inhibitors of NSP2Pro chikungunya virus (CHIKV): Endogenous NS2/3 peptide Counterscreen; shares compounds with nsP2pro primary; Purified CHIKV nsP2 protease, endogenous NS2/3 peptide cleavage; 410 tested, 34% active; Potency, µM (series often up to 51 µM), actives largely listed as inhibitors; AID 1964103, 2024; note: nearly all actives have a fitted effect of over 55% in size
Papain counter: Selectivity profile for inhibitors of NSP2Pro chikungunya virus (CHIKV): Papain Counterscreen; shares compounds with nsP2pro primary; purified papain protease activity, enzymatic inhibition; Potency, µM (highest dose often 51 µM), usual class: inhibitors; 410 tested, 5% active; AID 1964104, 2024
nsP2pro confirm: Confirmatory qHTS for inhibitors of NSP2Pro chikungunya virus (CHIKV). shares compounds with nsP2pro primary. CHIKV nsP2 protease enzymatic activity, qHTS. Potency, µM (doses to about 25.5 µM), actives largely listed as inhibitors. 410 tested, 43% active; note: nearly all actives have a fitted effect of over 75% in size
HCV NS3 4A cs: Selectivity profile for inhibitors of NSP2Pro chikungunya virus (CHIKV): NS34A-HCV Counterscreen. shares compounds with nsP2pro primary. 410 tested, 20% active. Potency, µM (doses to about 50.9 µM), most hits filed as inhibitors. HCV NS3/4A protease biochemical counterscreen; note: nearly all actives have a fitted effect of over 55% in size
Of the large screens only hits and unclear results are named; the others gave an inactive call (follow-up assays come after a bar, where shown); ! = not active in a repeat. Calls come from the whole dose curve.

Cc1coc2c1C(=O)C(=O)c1c-2ccc2c1CCCC2(C)C	nsP2pro primary inconclusive | CHIKV nsP2 cell inactive | NSP2 full ctr 11.6µM | Furin counterscr inactive | NS23 peptide cs inconclusive | Papain counter inconclusive | nsP2pro confirm inconclusive | HCV NS3 4A cs inactive
CC(=O)c1ccc(N2CCN(c3ccc(NC(=O)c4ccc(F)cc4)cc3C(=O)O)CC2)cc1	none
c1ccc(-c2[nH]nc3ncc(-c4cn[nH]c4)nc23)cc1	none
COCCN1CCCCCC(O)c2cc(C(=O)NCc3ccc(F)cc3)ccc21 (centres undefined)	none
Cc1ccnc(NC(=S)N2CCCc3ccc(C(F)(F)F)cc32)c1	none
C[C@H]1[C@@H]2[C@@H](O)C([C@H](C)C(=O)NCc3cccs3)CC[C@@]2(C)CC[C@@H]1NC(=O)COc1ccccc1 (some centres undefined)	none
CCN(CC)CCS(=O)(=O)[C@@H]1CCN2C(=O)c3coc(n3)CC(=O)C[C@H](O)/C=C(C)/C=C/CNC(=O)/C=C/[C@@H](C)[C@@H](C(C)C)OC(=O)[C@@H]12	none
O=C(Nc1ccc(N2CCN(c3ccc(F)cc3)CC2)c(C(=O)O)c1)c1cccs1	nsP2pro primary inconclusive | CHIKV nsP2 cell inactive | NSP2 full ctr 5.2µM | Furin counterscr inactive | NS23 peptide cs 13µM | Papain counter inactive | nsP2pro confirm 8µM | HCV NS3 4A cs 4.1µM
O=C(O)c1ccc(OCCCOc2ccc(C(=O)O)cc2)cc1	none
Cc1ccc(S(=O)(=O)/C=C/C#N)cc1	nsP2pro primary 0.88µM | CHIKV nsP2 cell inconclusive | NSP2 full ctr 0.92µM | Furin counterscr inactive | NS23 peptide cs 4.6µM | Papain counter inactive | nsP2pro confirm 0.28µM | HCV NS3 4A cs inactive
C[C@]1(O)CCN(C(=O)c2cc(-c3ccsc3)n[nH]2)C[C@@H]1O	none
O=C(Cc1ccccn1)NCCNC(=O)c1ccc(-c2cccc(C(F)(F)F)c2)cc1	none
Cc1ccc(CN(C)c2ncnc3ccc(-c4ccc(CO)o4)cc23)o1	none
CC(C)(C)OC(=O)N1CCC(c2ccc(NCc3ccc(-c4ccc(C#N)cc4)o3)cc2)CC1	none
CC(Cc1ccc(O)c(O)c1)C(C)Cc1ccc(O)c(O)c1 (centres undefined)	nsP2pro primary 9.9µM | CHIKV nsP2 cell inactive | NSP2 full ctr 29µM | Furin counterscr inactive | NS23 peptide cs 21µM | Papain counter inactive | nsP2pro confirm 8µM | HCV NS3 4A cs inactive
c1ccc(CNc2ncc(-c3ccc(N4CCOCC4)cc3)c3c2OCC3)cc1	none
Cc1c(P(=S)(c2ccccc2)c2ccccc2)c2ccccc2n1Cc1ccccc1	none
c1ccc(-n2cc(-c3nnc4n3CCCCC4)c3ccccc32)cc1	none
CCCCOc1ccc(C(=O)N2CCN(CCc3ccncc3)CC2)cc1	nsP2pro primary inconclusive | CHIKV nsP2 cell inactive
Cc1ccc(NC(=O)N2C[C@@H]3C[C@H](C2)c2c(-c4cccs4)ccc(=O)n2C3)cc1	none
CCc1ccc(NCc2cccn2-c2nnc(N3CCCCCC3)s2)cc1	nsP2pro primary inconclusive | CHIKV nsP2 cell inconclusive
CCCCCCCCCCCCCC(=O)O	none
Cc1cc(O)c(-c2ccc([C@@H](C)CN(C)C)cc2)c2c1[nH]c(=O)c1sccc12	none
CC[N+]1(C/C2=C/CCCCCC2)CCC(NC(=O)C2c3cc(Cl)ccc3Oc3ccc(Cl)cc32)CC1 (centres undefined)	none
CC1=NN(c2ccccc2)C(=O)C1	nsP2pro primary 0.0351µM! | CHIKV nsP2 cell inactive | NSP2 full ctr inactive | Furin counterscr inactive | NS23 peptide cs inactive | Papain counter inactive | nsP2pro confirm inactive | HCV NS3 4A cs inactive
CC(CO[C@@H]1O[C@H](COC(=O)/C=C/c2ccc(O)c(O)c2)[C@@H](O)[C@H](O)[C@H]1O)C1(O)COC(=O)C1 (some centres undefined)	nsP2pro primary inconclusive | CHIKV nsP2 cell inactive | NSP2 full ctr inactive | Furin counterscr inactive | NS23 peptide cs inactive | Papain counter inactive | nsP2pro confirm inactive | HCV NS3 4A cs inactive
CN(CC(=O)Nc1ccc(N2CCOCC2)cc1)Cc1ccccc1O	none
Cc1cc(C)nc(NC(=S)N2CCN(c3ccc(C(=O)O)cc3)CC2)c1	none
CC(C)(O)C1OC1C1=CC(=O)C2(C)OC2C1O (centres undefined)	nsP2pro primary 9.9µM | CHIKV nsP2 cell inactive | NSP2 full ctr 4.6µM | Furin counterscr inactive | NS23 peptide cs inconclusive | Papain counter 10µM | nsP2pro confirm 5µM | HCV NS3 4A cs inconclusive
COc1ccccc1N1CCN(C(c2ccc(Cl)cc2)c2nnc(-c3cccc(F)c3)o2)CC1 (centres undefined)	none
CC(C)C[C@H]1C(=O)O[C@H](Cc2ccc(N3CCOCC3)cc2)C(=O)N(C)[C@@H](CC(C)C)C(=O)O[C@H](C)C(=O)N(C)[C@@H](CC(C)C)C(=O)O[C@H](Cc2ccc(N3CCOCC3)cc2)C(=O)N(C)[C@@H](CC(C)C)C(=O)O[C@H](C)C(=O)N1C	none
C[S+](=O)([O-])N1CC2(CCN(Cc3ccc(Cl)cc3)C2)Cc2ccccc21 (centres undefined)	none
COCC1CN(Cc2ccc(C(C)C)cc2)CC12CCNCC2 (centres undefined)	none
COc1ccc(NC(=O)c2cc3c(s2)CN(C2CCCC2)C3)c(OC)c1	none
Cc1ccc(OCCn2c(CCNC(=O)Cc3cc(F)ccc3F)nc3ccccc32)cc1	none
CCC(=O)OCC(=O)[C@]1(OC(=O)CC)[C@H](C)C[C@H]2[C@H]3[C@H]([C@@H](O)C[C@@]21C)[C@@]1(C)C=CC(=O)C=C1C[C@H]3Cl	none
Cn1nnnc1Sc1ncnc2scc(-c3cccc(Br)c3)c12	none
CC1(C)CC(C(=O)Nc2ccc([S+](=O)([O-])Nc3nccs3)cc2)C1	none
